Assay [1] can be described thus: NCI Yeast Anticancer Drug Screen. Data for the rad50 strain (AID 155).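 Also: 0% = growth of vehicle-only cultures of the same strain.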 The note with it: S. cerevisiae rad50 strain growth inhibition; at 50.0 µM; stronger effect = higher value. The method in brief:
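Yeast carrying a defined DNA repair defect were exposed to test compounds, and growth was compared with vehicle-treated controls to give percent inhibition.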

The nature of assay [2]: NCI Yeast Anticancer Drug Screen. Data for the mec2-1 strain (AID 157). The note with it: S. cerevisiae mec2-1 strain, at 50.0 µM, stronger effect = higher value. The essentials:
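Vehicle-treated cultures served as reference for growth inhibition of compound-exposed mec2-1 yeast.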

A short description of assay [3]: NCI Yeast Anticancer Drug Screen. Data for the sgs1 mgt1 strain (AID 161).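 Also: 0% = growth of cultures given vehicle only.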 Particulars: S. cerevisiae sgs1 mgt1 strain, at 50.0 µM, stronger effect = higher value. The essentials: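 Read-out: growth inhibition vs vehicle controls. Cells: mutant yeast strain deficient in DNA damage repair.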
A short description of assay [4]: NCI Yeast Anticancer Drug Screen. Data for the cln2 rad14 strain (AID 165).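 Also: 0% = growth equal to vehicle treated cultures.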 Particulars: S. cerevisiae cln2 rad14 strain, at 50.0 µM, stronger effect = higher value. The essentials: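 Each compound was tested on cln2 rad14 yeast. Inhibition of growth was calculated against vehicle-exposed controls.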
Assay [5] can be described thus: NCI Yeast Anticancer Drug Screen. Data for the bub3 strain (AID 167). The note with it: S. cerevisiae bub3 mutant strain, at 50.0 µM, stronger effect = higher value. The essentials: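 Compounds were applied to a genetically altered yeast strain carrying a cell-cycle control defect. Growth inhibition was scored against vehicle-treated controls.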
The nature of assay [6]: NCI Yeast Anticancer Drug Screen. Data for the mlh1 rad18 strain (AID 175). The note with it: S. cerevisiae mlh1 rad18 strain growth inhibition; at 50.0 µM; stronger effect = higher value. The method in brief:
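Vehicle-treated cultures served as the reference for growth inhibition in a yeast strain carrying DNA damage repair alterations exposed to each compound.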

Compounds without any hit were thinned out: in the full panel of roughly 79,000, 15% have a hit. Values without a mark were called inactive. Calls of active or inactive are those of the source. Rule as the data show it: active = growth inhibition above about 70%; inactive = the rest.

As to `CC1=NOC(C)(O)/C1=N/O` (stereo not given), the growth inhibition in assay [1] is 6.8%; in assay [2], 1.05%; in assay [3], 17.9%; in assay [4], -2.75%; in assay [5], 9.75%; in assay [6] it was -21.3%.

Take `Cc1ccc(C(C)(CCC(=O)O)c2ccc(C)o2)o1`: the growth inhibition in assay [1] is 36.2%; in assay [2] it was 12.2%; in assay [3] it was 7.35%; in assay [4], 45.2%; in assay [5], 8.5%; in assay [6], 25.4%.

As to `Cc1[nH]c(=O)[nH]c(=O)c1/C=C/C(=O)NC(CO)CS(C)=O` (stereo not given), the growth inhibition in assay [1] was -1.5%; in assay [2], -7.15%; in assay [3] it was 0.75%; in assay [4] it was 6.1%; in assay [5], 0.75%; in assay [6], 7.05%.

With `S=c1ccc2ccccc2[nH]1`, the growth inhibition in assay [1] was -16.9%; in assay [2], -8.15%; in assay [3], -0.75%; in assay [4] it was -13%; in assay [5], -16.1%; in assay [6], -13.8%.

In the case of `Cc1cc(Cl)ccc1NC(=O)C1C(=O)N(c2ccc(Cl)cc2C)C(=O)/C1=N\NC(N)=S` (stereo not given), the growth inhibition in assay [1] is -16.6%; in assay [2] it was -6.6%; in assay [3], -22.5%; in assay [4], -0.25%; in assay [5], -2.5%; in assay [6] it was -27.1%.

As to `Clc1ccccc1C(Nc1nc2ccccc2s1)Nc1nc2ccccc2s1`, the growth inhibition is 13.3% in assay [1]; 0.8% in assay [2]; -10.9% in assay [3]; 4.65% in assay [4]; -2% in assay [5]; 17.4% in assay [6].

In the case of `CN(C=O)c1ccccc1`, the growth inhibition in assay [1] is 3.6%; in assay [2], 1.8%; in assay [3], 6.15%; in assay [4] it was 11.7%; in assay [5] it was 2.05%; in assay [6], 3.05%.

With `Cc1cn(CCCSCC2OC3OC4C(CO)OC(OC5C(CO)OC(OC6C(CO)OC(OC7C(CO)OC(OC8C(CO)OC(OC9C(CO)OC(OC2C(O)C3O)C(O)C9O)C(O)C8O)C(O)C7O)C(O)C6O)C(O)C5O)C(O)C4O)c(=O)[nH]c1=O` (stereo not given), the growth inhibition is -21.6% in assay [1]; -9.35% in assay [2]; -18.4% in assay [3]; 0% in assay [4]; -1.85% in assay [5]; -14.2% in assay [6].

On to `O=C(O)/C=C/c1ccc(O)c(O)c1`, for which the growth inhibition in assay [1] is 18.3%; in assay [2], -7.15%; in assay [3], 0.5%; in assay [4], 9.9%; in assay [5] it was 7.25%; in assay [6] it was 7.65%.

With `Cc1c2n(c(=O)[nH]c1=O)C1OC(CO)C(N=[N+]=[N-])C1O2` (stereo not given), the growth inhibition in assay [1] was -5.5%; in assay [2], -15.9%; in assay [3] it was -42%; in assay [4], -12.3%; in assay [5], -39.2%; in assay [6], -32.2%.

As for `O=C(O)c1c2c(nc3ccccc13)CCC2`, the growth inhibition is 2.55% in assay [1]; -9.75% in assay [2]; 6.35% in assay [3]; -14.5% in assay [4]; 12.2% in assay [5]; -8.4% in assay [6].

For `CN/C=C(/OCc1ccccc1)c1ccc(O)c(O)c1`, the growth inhibition is 2.2% in assay [1]; 0.9% in assay [2]; 3.05% in assay [3]; -6% in assay [4]; -19.7% in assay [5]; 19.2% in assay [6].

As to `CCOC(=O)C(C=Nc1ccc(S(N)(=O)=O)cc1)C(=O)OCC`, the growth inhibition in assay [1] is -8.15%; in assay [2], 4.85%; in assay [3], 12.1%; in assay [4], -22.4%; in assay [5], -1.1%; in assay [6], -24.9%.

As for `O=C(c1ccccc1)N1CC2CCC1CN2C(=O)c1ccccc1`, the growth inhibition in assay [1] was 15.8%; in assay [2], 15.2%; in assay [3] it was 4%; in assay [4], 6.95%; in assay [5] it was 42.7%; in assay [6] it was -8.45%.

On to `CC(c1ccc(O)cc1)c1cc2c(cc1OCCO)OCO2` (stereo not given), for which the growth inhibition was 99.3% (active) in assay [1]; 99% (active) in assay [2]; 99.4% (active) in assay [3]; 99.3% (active) in assay [4]; 99.5% (active) in assay [5]; 99.1% (active) in assay [6].

Regarding `CCOc1ccc(-c2oc(/C=N/NS(=O)(=O)c3ccc(C)cc3)c([N+](=O)[O-])c2-c2ccc(OCC)cc2)cc1`, the growth inhibition in assay [1] is 59.7%; in assay [2], 37.5%; in assay [3], 64%; in assay [4], 62.2%; in assay [5] it was 44.6%; in assay [6], 58.5%.

On to `COC(=O)N/N=C/c1oc(-c2cccc([N+](=O)[O-])c2)c(-c2cccc([N+](=O)[O-])c2)c1[N+](=O)[O-]`, for which the growth inhibition in assay [1] was 19.4%; in assay [2], 30.1%; in assay [3], 16.5%; in assay [4] it was 22.6%; in assay [5] it was 21%; in assay [6], 22.6%.

As to `COc1cc(NC(C)CCCN)c2nccc(C)c2c1` (stereo not given), the growth inhibition in assay [1] is 16.2%; in assay [2], 12.2%; in assay [3], -27.1%; in assay [4] it was -8.15%; in assay [5], -62.5%; in assay [6], -36.9%.

On to `O=C(Nc1nc2ccccc2n1Cc1ccc(Cl)cc1)NC12CC3CC(CC(C3)C1)C2`, for which the growth inhibition is 15.8% in assay [1]; -6.45% in assay [2]; 7.2% in assay [3]; -30.6% in assay [4]; 27.5% in assay [5]; -18.6% in assay [6].

As to `CCOC(=O)C1=C(C(=O)c2cccc3ccccc23)C(c2cccc([N+](=O)[O-])c2)C(C(=O)c2cccc3ccccc23)=C(C(=O)OCC)N1`, the growth inhibition is -12.9% in assay [1]; -7.75% in assay [2]; 13.7% in assay [3]; -26.3% in assay [4]; -45.6% in assay [5]; -25.2% in assay [6].

Source of the values: PubChem BioAssay (NCI).
